Source: PubChem (National Center for Advancing Translational Sciences (NCATS))
KinaseGlo FLuc – blocks Kinase-Glo luciferase, a counter-screen artifact. actives 0.28% (n = 200,000). Q27757. Kinase-Glo luciferase, ATP luminescence, 8 min. Potency, µM (series often up to 38.3 µM), without a hit: at the highest dose activity change, negative = inhibition, actives largely listed as inhibitors; further: nearly all actives have a fitted effect of over 60% in size
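Compounds were added to a substrate mix at pH 7.2 (50 mM imidazole, 10 uM ATP, within the enzyme's linear range), followed by Kinase-Glo detection reagent; luminescence was measured after 8 minutes at ambient temperature.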
Gal4-VP16 FLuc – counter-screen for ROR gamma inhibitors: Gal4-VP16 reporter. Drosophila S2 Gal4-VP16 UAS-luciferase, luminescence, 20 h. Potency, µM (doses to about 53.6 µM), for inactives: at the top dose activity, negative = inhibition, usual class: inhibitors. actives 3.5% (n = 310,000). AID 2546;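 further: Gal4-VP16 expression switched on by copper sulfate through the metallothionein promoter; nearly all actives have a fitted effect of over 50% in size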
RORgamma inh – ROR gamma (mouse) transcription inhibition; P51450; actives 5.4% (n = 310,000); Potency, µM (series often up to 53.6 µM), inactives show at the top dose activity change, negative = inhibition, actives largely listed as inhibitors; AID 2551; Drosophila S2 Gal4-RORgamma UAS-luciferase reporter, 20 h; further: nearly all actives have a fitted effect of over 60% in size
Target sequence (P51450 whole entry, looked up, the tested form may be a part): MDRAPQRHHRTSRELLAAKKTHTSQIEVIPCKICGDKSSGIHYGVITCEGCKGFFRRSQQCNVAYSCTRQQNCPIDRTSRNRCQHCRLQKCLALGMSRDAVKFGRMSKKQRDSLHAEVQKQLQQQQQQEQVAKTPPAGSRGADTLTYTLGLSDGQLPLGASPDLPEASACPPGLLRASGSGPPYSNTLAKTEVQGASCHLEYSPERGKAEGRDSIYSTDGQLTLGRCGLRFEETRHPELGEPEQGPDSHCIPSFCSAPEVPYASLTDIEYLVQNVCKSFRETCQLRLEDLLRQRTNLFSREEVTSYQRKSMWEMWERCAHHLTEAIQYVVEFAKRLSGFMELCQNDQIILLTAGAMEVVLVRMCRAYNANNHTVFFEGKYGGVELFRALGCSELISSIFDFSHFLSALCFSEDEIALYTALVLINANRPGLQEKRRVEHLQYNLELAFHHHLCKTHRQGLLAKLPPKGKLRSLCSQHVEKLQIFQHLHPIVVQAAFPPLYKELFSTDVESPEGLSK
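Using a luciferase readout, inhibitors were identified by reduced reporter activity in Drosophila cells coexpressing a copper-inducible Gal4–ROR gamma fusion and UAS-driven Photinus luciferase, incubated 20 hr after 700 uM copper sulfate.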
* = called active by the depositor; ? = inconclusive; . = not tested or not shown; [ ] = another dose, or the depositor's remark. In the library only some 6.2% were active in any assay of this set; here they are far more common. The call rests on the fitted dose curve; in most records, active means well fitted curve in the direction sought with a large enough effect; inconclusive means small, poorly fitted or top-dose-only effect, or another doubt; inactive means no such curve, though single readings can be large; an effect the other way counts as inactive or inconclusive. On the % scale 0 is the no-effect control and ±100 the full control effect; potency means the concentration at half of the fitted maximal effect.

SMILES | KinaseGlo FLuc | Gal4-VP16 FLuc | RORgamma inh
C=C(C)COc1ccc(-c2ncncc2-c2ccc(Br)cc2)c(O)c1 | . | -23.8% | -34.2%
CC(C)(C)C(=O)N1CCC(O)(CS(=O)(=O)c2ccc(Cl)c(Cl)c2)CC1 | 0.3% | 2.0% | -10.6%
COc1ccccc1CC1(C)NC(=O)N(CC(=O)Nc2cc(C)on2)C1=O (stereo not given) | 1.5% | -1.7% | 17.4%
Cc1cccc(-n2c(SCC(=O)N3CC(=O)Nc4ccccc43)nc3ccccc3c2=O)c1C | 3.2% | 0.0% | ?
C/C(=N\NC(=O)c1ccc2c(c1)OCCO2)c1ccccc1 | . | 7.94µM* | 5.62µM*
Clc1ccccc1-c1cncnc1NCCN1CCOCC1 | . | 2.8% | -28.3%
Cc1ccccc1-c1nc(CS(=O)(=O)CC(=O)NCCCN2CC(C)CC(C)C2)c(C)o1 (stereo not given) | . | ? | -24.7%
Cc1nc(Cl)c(S(N)(=O)=O)c(C)c1Cl | -0.3% | 4.0% | -3.7%
CCc1c(C(=O)NNC(=S)NCc2ccccc2)csc1C | -0.7% | -15.4% | 6.31µM*
Cc1ccc(NC(=S)NCc2ccccc2)cc1S(=O)(=O)N1CCCCC1 | -1.3% | ? | 29.3%
COc1ccc(-n2cc(-c3ccc(C)cc3)[n+]3c2SCC3)cc1 | 2.6% | 7.94µM* | -21.6%
O=C(O)c1ccc(N=Cc2c(O)ccc3oc4c(c23)CCCC4)cc1 | . | -2.9% | -41.4%
O=C(CC1S/C(=N/N=C/c2cccs2)NC1=O)Nc1ccccc1F (stereo not given) | 1.4% | -22.7% | 8.91µM*
Cc1nn(C)cc1C1Nc2ccccc2C(=O)N1O (stereo not given) | 1.5% | 2.2% | ?
CCOC(=O)C(=Cc1ccc(OCc2ccc([N+](=O)[O-])cc2)c(OC)c1)C(=O)OCC | 2.6% | ? | 14.1µM*
COC(=O)COc1ccc(C2NC(=O)NC(c3ccccc3)=C2C(C)=O)cc1Br (stereo not given) | . | -4.6% | 7.6%
Fc1ccc2nc3n(c2c1F)CCCCCC3 | -1.5% | -21.2% | 11.2µM*
S=c1[nH]nc(CSc2nc3ccccc3s2)n1Cc1ccccc1 | 3.1% | -10.8% | 3.98µM*
Cn1c(Cl)c(/C=N/OC(=O)c2ccc(Cl)cc2)c2ccccc21 | 2.6% | -4.3% | -20.8%
CCOc1ccccc1NC(=O)CSc1nnnn1C1CCCC1 | . | -1.4% | -0.4%
CCn1c(SCC(=O)N/N=C/C=C\c2ccccc2[N+](=O)[O-])nnc1-c1ccccc1 | -0.4% | -8.2% | 27.6%
Cn1c(=O)[nH]c(=O)c2[nH]cnc21 | -3.1% | 3.9% | 2.9%
C=C1C=CS(=O)(=O)N(C(CC(C)C)C(=O)OC)C1 (stereo not given) | . | -6.8% | -4.9%
CCOC(=O)c1c(C)[nH]c(C)c1C(=O)COC(=O)c1ccccc1O | . | 0.3% | -23.9%
Cc1ccc(CC(=O)NCc2ccc(F)cc2)cc1 | -4.5% | -21.5% | 18.7%
SMILES | KinaseGlo FLuc | Gal4-VP16 FLuc | RORgamma inh
COc1ccc(/C=C/C(=O)c2ccccn2)cc1 | 3.98µM* | 11.2µM* | 11.2µM*
C=CCNC(=S)NNC(=O)c1ccc(Br)cc1 | 4.1% | ? | -25.4%
Cc1ccc(S(=O)(=O)NNC(=O)c2ccccc2O)cc1 | -3.5% | 3.7% | 11.2µM*
COC(=O)c1[nH]cnc1C(=O)c1ccccc1 | -0.5% | 6.4% | -4.2%
S=C1NC(C23CC4CC(CC(C4)C2)C3)=CC(c2ccc3c(c2)OCO3)N1 (stereo not given) | 0.7% | ? | 0.708µM*
c1ccc(CNc2ccnc(-c3ccoc3)n2)cc1 | -2.5% | ? | ?
Cc1[nH]c(-c2ccccn2)nc(=S)c1Cl | . | ? | 10µM*
NC(=O)NC(=O)COC(=O)CCCSc1nc2ccccc2s1 | . | 8.91µM* | 11.2µM*
CCCN1CN(Cc2ccccc2)CNC1=S | -0.2% | 7.08µM* | 6.31µM*
N#C/C(=C/c1ccc(N2CCOCC2)o1)c1ccc(Br)cc1 | -5.9% | 5.62µM* | -90.8%
O=C(O)CCCCn1ccc(=O)[nH]c1=O | -1.7%[7.66 µM] | . | .
COc1ccccc1Nc1nc(NCCCN(C)C)nc(N)c1[N+](=O)[O-] | . | 15.8µM* | ?
COc1ccc(/C(C)=N/NC(=O)CNC(=O)c2ccncc2)c(OC)c1 | . | -6.7% | -15.3%
CCCCOc1ccc(CSCCNC(=S)Nc2ccccc2)cc1 | 2.6% | 4.47µM* | 4.47µM*
O=C(COc1ccccc1Cl)NC(=S)Nc1cccc(NC(=O)c2ccccc2Cl)c1 | 5.4% | -6.2% | -17.4%
CC(=O)Nc1ncnc2c1c(-c1ccc(Cl)cc1)nn2C(C)(C)C | 2.0% | -6.8% | ?
CCCCC(C=O)CC (stereo not given) | . | -15.0% | 0.2%
Cc1ccc(CNS(=O)(=O)c2ccc3c(c2)NC(=O)CS3)cc1 | . | -14.4% | 0.4%
COc1cccc(/C=N/Nc2ncnc3scc(-c4ccccc4)c23)c1OC | -0.8% | 3.16µM* | 3.98µM*
Cc1ccc(-n2nnnc2SCC(=O)Nc2cc(C)on2)c(C)c1 | . | -3.1% | -0.2%
Cc1cc(C)c(S(=O)(=O)NCCc2ccncc2)c(C)c1 | . | -4.2% | -14.0%
CC(=O)c1c(COC(=O)c2ccncc2)nc2ccccc2[n+]1[O-] | -5.0% | ? | 11.2µM*
CCOC(=O)C/C(N)=N/N(C)c1ncc(C(F)(F)F)cc1Cl | -1.3% | -4.2% | -7.3%
S=C1NCN(Cc2cccnc2)CN1Cc1ccccc1 | . | 3.6% | ?
O=C1CCC/C(=N/NC(=O)c2sc3ccccc3c2Cl)C1 | . | 28.7% | -40.3%
SMILES | KinaseGlo FLuc | Gal4-VP16 FLuc | RORgamma inh
COC(=O)c1ccc2nc(NC(=O)CSCC(=O)OCC(=O)c3ccccc3)sc2c1 | -1.3% | -4.8% | -5.2%
Cc1ccccc1-c1n[nH]c(=S)n1/N=C/C=C/c1ccco1 | . | -18.2% | 2.51µM*
CCn1c(C)nc2cc(C(=O)N/N=C/c3ccccc3)ccc21 | 0.1% | ? | -39.2%
Cc1nnsc1C(=O)N1CCC(CO)(Cc2ccccc2Cl)CC1 | . | -7.6% | 5.4%
Fc1ccc(CSc2nnc(-c3cccnc3)o2)cc1 | -1.1% | ? | 23.6%
Nc1[nH]ncc1S(=O)(=O)c1ccccc1 | . | 2.2% | 3.2%
CCOC(=O)N1CCN(C(=O)c2ccc3c(=O)n(-c4ccc(OC)cc4OC)c(=S)[nH]c3c2)CC1 | -1.2% | 0.6% | -18.2%
Cc1cc(C)c(NC(=O)/C(=C/c2ccco2)c2ccccc2)c(C)c1 | 0.5% | 5.3% | 5.6%
CCOC(=O)c1c(C)nc2c(C#N)cnn2c1C | 1.4% | 2.8% | -14.5%
Cc1ccc(-n2ncc3c(NNC(=O)c4cccs4)ncnc32)cc1 | -3.0% | 10µM* | 1.26µM*
